HPGD block = HPGD (human) dehydrogenase inhibition | P15428 | purified HPGD, NADH fluorescence kinetic, PGE2 substrate | Potency, µM, usual class: inhibitors | actives 4.3% (n = 150,000); active = well fitted inhibition curve with a large enough effect, not every such curve was filed as active; inconclusive = small, poorly fitted or top-dose-only effect, or another doubt; inactive = no such curve, though single readings can be large or run the other way
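20 nM HPGD preincubated 15 min at room temperature with compound in 50 mM Tris-HCl pH 8, 0.01% Tween 20. Started with 1 mM NAD+ and 30 uM prostaglandin E2; NADH fluorescence (360/450 nm) read 5 times over 30-s intervals, last minus first.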
12-hLO inh = 12-hLO (ALOX12) enzyme inhibition; P18054; purified 12-hLO, xylenol orange hydroperoxide absorbance; Potency, µM (series often up to 57.1 µM), usual class: inhibitors; actives 0.12% (n = 150,000); AID 1452; note: nearly all actives have a fitted effect of over 55% in size
Target sequence (P18054 whole entry, looked up): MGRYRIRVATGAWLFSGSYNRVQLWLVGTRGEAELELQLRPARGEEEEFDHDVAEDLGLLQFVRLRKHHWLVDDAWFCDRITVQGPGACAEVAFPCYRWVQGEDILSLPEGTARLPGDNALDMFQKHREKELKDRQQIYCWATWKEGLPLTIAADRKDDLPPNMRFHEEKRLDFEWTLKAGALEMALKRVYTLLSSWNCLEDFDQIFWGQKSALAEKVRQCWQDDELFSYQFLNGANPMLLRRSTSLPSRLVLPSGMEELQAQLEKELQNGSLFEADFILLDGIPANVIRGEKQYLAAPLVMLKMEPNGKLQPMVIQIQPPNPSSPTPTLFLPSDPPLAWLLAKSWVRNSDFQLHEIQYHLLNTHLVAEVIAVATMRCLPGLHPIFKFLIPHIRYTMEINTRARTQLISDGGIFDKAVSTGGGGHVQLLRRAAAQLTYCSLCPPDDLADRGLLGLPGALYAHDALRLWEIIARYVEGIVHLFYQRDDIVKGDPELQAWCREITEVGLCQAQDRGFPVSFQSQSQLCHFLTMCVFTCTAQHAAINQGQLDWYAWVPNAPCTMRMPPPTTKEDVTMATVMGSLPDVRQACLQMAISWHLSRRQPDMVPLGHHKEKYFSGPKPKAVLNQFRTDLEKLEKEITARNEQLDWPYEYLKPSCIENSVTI
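Hydroperoxide formation by human 12-lipoxygenase from 40 uM arachidonic acid was followed colorimetrically via ferric-xylenol orange complex, using the 573/405 nm absorbance ratio. Enzyme concentration was 150 nM, with 30 min reaction at room temperature.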
ALDH1A1 inh = inhibitors of human aldehyde dehydrogenase 1A1; actives 7.3% (n = 220,000); Potency, µM (top dose mostly 75.3 µM), hits mostly inhibitors; P00352; Purified ALDH1A1, NADH fluorescence, propionaldehyde substrate; active = well fitted inhibition curve with a large enough effect, not every such curve was filed as active; inconclusive = small, poorly fitted or top-dose-only effect, or another doubt; inactive = no such curve, though single readings can be large or run the other way
IMPase Li inh = cell-permeable IMPase inhibitors with lithium potentiation; CHO-M1 cells, IP1 TR-FRET (IP-One), carbachol + lithium; Potency, µM (titrated, usually from 59.4 µM), actives largely listed as inhibitors; actives 0.35% (n = 210,000); AID 1457;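 note: IP1 builds up when IMPase is blocked and the TR-FRET signal falls; nearly all actives have a fitted effect of over 50% in size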
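Readout is a homogeneous TR-FRET IP1 immunoassay (Ex 320, Em 665 and 620), where raised cytosolic IP1 lowers signal. Cells were CHO-M1 treated 30 min at 37C with test compounds plus a little lithium; AC50 values came from Hill-equation fitting.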
IMPase cell inh = cell-permeable inhibitors of inositol monophosphatase (IMPase). P97697. CHO-M1 cells, IP1 accumulation, HTRF TR-FRET ratio. inhibition (IP1 accumulation), % at 46.1 µM. 120,000 tested, under 10 active. AID 901; active = well fitted curve in the direction sought with a large enough effect in the signal ratio, not every such curve was filed as active; inconclusive = small, poorly fitted or top-dose-only effect, or a change in a side signal; inactive = no such curve, though single readings can be large or run the other way; the % refers to the signal ratio;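 note: cells stimulated with carbachol in lithium chloride buffer; higher means more IMPase inhibition seen as more IP1 and lower FRET ratio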
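Measured: the HTRF emission ratio (665/620 nm) plus the 620 nm donor channel, each fitted to the Hill equation to give AC50. Cells were CHO-M1 given compounds up to 46 uM and a 30 min carbachol stimulation at 37C.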
PNC inhibitor = perinucleolar compartment assembly inhibition; activity change (PNC), negative = inhibition, % at 10 µM; actives 3.1% (n = 140,000); PC3M PTB-GFP, PNC prevalence imaging, 16 h; stronger effect = lower value;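 active = readout at or below -70, meaning at least 70% loss of cells showing the perinucleolar compartment, a nuclear body marking cancer cells; inconclusive = readout between -30 and a set limit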
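Compounds are pinned in duplicate onto adhered PC3M cells stably expressing GFP-tagged PTB and incubated 16 h at 37 C. Cells are then fixed, nuclei stained with Hoechst, and PNC-positive cells counted.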
Hits are given with their value; i = inactive; ? = inconclusive; nt = no result given; [ ] = remark or other dose. In the library only some 11% were active in any assay of this set; here they are far more common. Unless noted, calls come from the whole dose curve; as a rule, active = well fitted curve in the direction sought with a large enough effect; inconclusive = small, poorly fitted or top-dose-only effect, or another doubt; inactive = no such curve, though single readings can be large; an effect the other way counts as inactive or inconclusive.

SMILES	HPGD block	12-hLO inh	ALDH1A1 inh	IMPase Li inh	IMPase cell inh	PNC inhibitor
CC(C)CO/N=C1/C[C@@H](O)[C@@H](O)[C@@H]2[C@@H]3C(=O)N(C4CCCCC4)C(=O)[C@H]3CC[C@@H]12	nt	nt	i[13.5 µM]	nt	nt	nt
CCOC(=O)CSc1nc2c(c(=O)[nH]c(=O)n2C)n1C/C=C(/C)Cl	20µM	i	17.8µM	i	i	i
Cc1ccc(S(=O)(=O)N/N=C\c2ccc(Cl)c([N+](=O)[O-])c2)cc1	i	i	0.5µM	i	i	i
Cn1c(NCCCCO)nc2c1c(=O)n(Cc1ccc(Cl)cc1)c(=O)n2C	nt	nt	nt	nt	i	nt
CS(=O)(=O)N(CC(=O)NCC1CCCO1)c1cccc([N+](=O)[O-])c1 (centres undefined)	nt	nt	i	i	nt	nt
CCN(CC)C(=O)c1ccc(C(=O)c2ccccc2)cc1	1µM	i	?	i	i	i
COc1ccc2c(c1)O[C@@H](c1cccc(C(F)(F)F)c1)[C@H](OC(=O)Nc1cc(OC)c(OC)c(OC)c1)C2=O	i	nt	i	i	nt	nt
CCCn1nnnc1NC(=O)c1cc(Cl)ccc1Cl	i	i	?	i	nt	i
CC[C@@H](CS(=O)(=O)O)[N+](=O)[O-]	i	i[11.4 µM]	i[13.5 µM]	i	nt	nt
Cc1nc2ccccn2c1-c1csc(NCc2ccco2)n1	?	i	22µM	i	i	i
Cc1ncc(CSC(=N)N)n1Cc1ccccc1	i	i[11.4 µM]	i[13.5 µM]	i	nt	nt
NS(=O)(=O)c1cc2c(cc1Cl)N[C@H](Cc1ccccc1)NS2(=O)=O	i	i[11.4 µM]	?	i	nt	nt
COc1cccc(C(=O)CN(C(=O)c2ccc(Cl)cc2Cl)N2C(=O)c3ccccc3C2=O)c1	i	i	16µM	i	nt	i
CCOC(=O)N1CCN(S(=O)(=O)c2ccc3c(c2)oc(=O)n3C)CC1	i	i	i	i	i	-80.5
Cc1ccc(NNC(=O)C(=O)N2CCCCC2)cc1	i	i	i	i	i	-90
COc1ccc(/C(O)=C2/C(=O)C(=O)N(CCN3CCOCC3)C2c2ccccn2)cc1 (centres undefined)	nt	i	22µM	nt	i	i
Cc1cc(C)n2c(=S)[nH]nc2n1	2.8µM	?	1.4µM	i	i	-139
CCOC(=O)Cc1csc(NC(=O)c2ccc(S(=O)(=O)N3CCCC3)cc2)n1	i	i	11.2µM	i	i	i
Cc1ccc(S(=O)(=O)/N=C2/NC(=O)/C(=C/c3ccccn3)S2)cc1	nt	nt	i	i	nt	nt
CN(CCOc1ccccc1)CC(=O)Nc1ccc(S(=O)(=O)N2CCCC2)cc1	nt	nt	12.6µM	nt	nt	nt
Cc1cccc(Nc2nnc(SCC(=O)Nc3cccc(S(=O)(=O)N4CCCCC4)c3)s2)c1	20µM	i	?	i	nt	i
O=C(Nc1ccccc1-c1ccccc1)C1CCCCC1	i	i	i	i	i	i
CN(C)/C=C/c1onc(-c2ccccc2Cl)c1C#N	nt	nt	6.31µM	i	nt	nt
CNC(=O)c1sc(=S)n(-c2ccc(OC)cc2)c1N	nt	nt	i	i	nt	nt
Cc1cc2nc(-c3cccc(NC(=O)c4cccc5ccccc45)c3)oc2cc1C	nt	nt	nt	nt	i	nt
SMILES	HPGD block	12-hLO inh	ALDH1A1 inh	IMPase Li inh	IMPase cell inh	PNC inhibitor
CCCOc1ccc(C(=O)Nc2cc3c(cc2N2CCCCC2)n(C)c(=O)n3C)cc1	nt	nt	nt	nt	i	nt
N#CCCN1CCN(C(=S)c2ccc(-c3cccc(Cl)c3)o2)CC1	28µM	i	11µM	i	i	i
N#CC1=C(S)N(c2ccccc2)C(c2cccs2)NC1=O (centres undefined)	32µM	i	20µM	i	i	i
COc1ccc(N2CC(O)=C(c3nc4ccccc4s3)C2=N)cc1	i	i	?	14µM	i	i
Cc1cc(/C=C2/NC(=O)N(c3ccccc3)C2=O)c(C)n1-c1cccnc1	i	i	4.47µM	i	nt	i
Cn1nc(C(=O)Nc2ccc(S(=O)(=O)N3CCOCC3)cc2)c2ccccc2c1=O	nt	nt	i	i	nt	nt
CS(=O)(=O)N1CCC[C@@]2(CCN(c3ccccc3)C2)C1	i	i	?	i	nt	nt
O=C(O)Cc1coc2cc3c(cc12)CCC3	nt	nt	i	i	nt	nt
O=C(NCc1ccccn1)C(=O)Nc1cccc2ccccc12	nt	nt	i	i	nt	nt
COc1ccc(S(=O)(=O)/N=C2/NC(=O)/C(=C\c3ccco3)S2)cc1	28µM	?	18µM	i	nt	i
COc1ccc(N2C(=O)CCC(C(=O)NCc3ccccn3)C2c2ccc(F)cc2)cc1 (centres undefined)	i	i	i	i	i	i
CC(C)NC[C@@H](O)COc1ccc(COCCOC(C)C)cc1	i	i	i	i	i	nt
Cc1ccc(S(=O)(=O)Nc2cccnc2Oc2ccc(Cl)cc2)cc1	nt	nt	0.02µM	nt	nt	nt
O=C1c2oc3ccccc3c(=O)c2C(c2cccnc2)N1CCCN1CCOCC1 (centres undefined)	i	i	i	i	i	i
COc1cc(Nc2nc3ccc(Cl)cc3nc2-n2nc(C)cc2C)cc(OC)c1	nt	nt	nt	nt	i	nt
COCCNC(=O)CSc1nc2nc(C)cc(C)n2n1	20µM	i	i	i	i	i
CCOc1ccc(-c2cc(C(F)(F)F)c(C#N)c(SCC(=O)Nc3ccccc3)n2)cc1	nt	nt	nt	nt	i	nt
CCS(=O)(=O)Nc1ccc(C(=O)OC)cc1	14.1µM	i	i	i	i	i
COc1cc(CN2CCNC(=O)C2CC(=O)N2CCc3ccccc3C2)cc(OC)c1 (centres undefined)	nt	nt	25.1µM	i	nt	nt
Cc1cccc(OCC(=O)N/N=C\c2cc3c(cc2[N+](=O)[O-])OCO3)c1C	i	i	7.94µM	i	i	i
Cc1cc(C)n(C(C[N+](=O)[O-])c2ccc(Cl)cc2)n1 (centres undefined)	7.94µM	i	?	i	i	?
